Assay results: PubChem BioAssay (Tox21)
Values joined by “and” are separate entries in the source; they are usually repeats but may differ in a detail not shown here. Identical values can stand only once. Inconclusive results are not listed. A call without a number means that no potency is given here. A structure can be active in one record and inactive in another. Active and inactive are the calls of the source. Unless noted, calls follow the shape of the dose curve; as a rule, active = well fitted curve in the direction sought with a large enough effect in the repeat runs; inconclusive = weak or mixed curves; inactive = no such curve, though single readings can be large; an effect the other way counts as inactive or inconclusive.

Columns and labels:
[1] = qHTS assay to identify small molecule antagonists of the estrogen receptor alpha (ER-alpha) signaling pathway using the BG1 cell line in the presence of 0.1 nM 17-beta-estradiol - cell viability counter screen (AID 1259241); also: nearly all actives have a fitted effect of over 40% in size; also: potency is read from the fitted curve at half-maximal effect
Summary of the method: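 In this screen, hormone-deprived VM7Luc4E2 cells were seeded at 4,000 per well, dosed with compound and 0.1 nM estradiol final, and incubated 22 hr at 37C and 5% CO2; fluorogenic live-cell protease signal reported viability.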

[2] = target: Androgen receptor (Homo sapiens) (UniProt P10275); experiment: qHTS assay to identify small molecule antagonists of the androgen receptor (AR) signaling pathway using the MDA cell line in the presence of 0.5 nM R1881 (AID 1259243); also: nearly all actives have a fitted effect of over 50% in size; also: potency is read from the fitted curve at half-maximal effect
Summary of the method: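 Stably transfected MDA-kb2 cells express luciferase from an MMTV promoter bearing both AR and GR response elements. Compounds plus 0.5 nM R1881 (final) were incubated 16 hr at 37C without CO2, then luminescence measured.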

[3] = target: Estrogen receptor (Homo sapiens) (UniProt P03372); experiment: qHTS assay to identify small molecule antagonists of the estrogen receptor alpha (ER-alpha) signaling pathway using the BG1 cell line in the presence of 0.1 nM 17-beta-estradiol (AID 1259244); also: nearly all actives have a fitted effect of over 50% in size; also: potency is read from the fitted curve at half-maximal effect
Summary of the method: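 Antagonist mode: compounds in DMSO are pinned onto VM7Luc4E2 reporter cells, 0.1 nM final 17beta-estradiol is added, and after 22 h at 37C luciferase luminescence is measured with ONE-Glo.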

[4] = qHTS assay to identify small molecule HDAC inhibitors (AID 1259364); also: potency is read from the fitted curve at half-maximal effect;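 also: wild-type HCT-116 cells with endogenous class I/II HDAC activity; nearly all actives have a fitted effect of over 45% in size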
Summary of the method: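 Cells (HCT-116, wild type) are seeded at 1,500 per well, incubated overnight, treated with compound in DMSO for 2 hr, then developed with HDAC-Glo I/II reagent for 30 min at room temperature.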

[5] = qHTS assay to identify small molecule agonists of the sonic hedgehog signaling (Shh) pathway - cell viability counter screen (AID 1259366); also: nearly all actives have a fitted effect of over 50% in size; also: potency is read from the fitted curve at half-maximal effect
Summary of the method: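 In quantitative high-throughput format, 3T3 Gli1-Luc cells were exposed to compounds for 24hr and multiplexed for viability using CellTiter-Fluor, incubated 1hr at 37C before the fluorescence read.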

[6] = qHTS assay to identify small molecule agonists of the sonic hedgehog signaling (Shh) pathway (AID 1259368; calls by dose curve;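 also: NIH/3T3-derived 3T3Gli1-Luc cells carrying a stable Gli1-driven firefly luciferase reporter; series mostly up to about 92 µM; nearly all actives have a fitted effect of over 15% in size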)
Summary of the method: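 Cells of a mouse NIH/3T3 clone stably expressing luciferase under the Gli1 transcriptional response element are exposed to test chemicals for 24 hr at 37 C. Pathway activation is detected as a rise in luminescence.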

[7] = target: Estrogen receptor beta (Homo sapiens) (UniProt Q92731); experiment: qHTS assay to identify small molecule agonists of the estrogen receptor beta (ER-beta) signaling pathway (AID 1259377; active = well fitted activation curve with a large enough effect in the signal ratio in the repeat runs, not every such curve was filed as active; the % refers to the signal ratio)
Summary of the method: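 Reporter cells (HEK293T, ER-beta-UAS-bla) receive compounds or DMSO after a 6 hr pre-incubation. They then incubate 16 hr at 37C/5% CO2, and fluorescence from LiveBLAzer B/G substrate is measured after 2 hours at room temperature.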

[8] = target: Estrogen receptor beta (Homo sapiens) (UniProt Q92731); experiment: qHTS assay to identify small molecule antagonists of the estrogen receptor beta (ER-beta) signaling pathway (AID 1259378; active = well fitted inhibition curve with a large enough effect in the signal ratio in the repeat runs, not every such curve was filed as active; the % refers to the signal ratio; also: potency is read from the fitted curve at half-maximal effect)
Summary of the method: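 Antagonist mode: compounds added to beta-lactamase reporter HEK293T ER-beta-UAS cells stimulated with E2 (1nM final), 16 hr at 37C. LiveBLAzer B/G FRET substrate, 2 hours room temperature, fluorescence read-out.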

[9] = qHTS assay to identify small molecule agonists of the androgen receptor (AR) signaling pathway in the presence of an antagonist - cell viability counter screen (AID 1259379); also: nearly all actives have a fitted effect of over 25% in size; also: potency is read from the fitted curve at half-maximal effect
Summary of the method: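 Cytotoxicity is assessed by CellTiter-Fluor in MDA-kb2 cells carrying an MMTV-driven luciferase reporter. Cells receive 3.0uM nilutamide plus compounds at 15 concentrations and incubate 16 hr at 37C without CO2 before fluorescence reading.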

[10] = target: Androgen receptor (Homo sapiens) (UniProt P10275); experiment: qHTS assay to identify small molecule agonists of the androgen receptor (AR) signaling pathway in the presence of an antagonist (AID 1259381; calls by dose curve; also: nearly all actives have a fitted effect of over 15% in size)
Summary of the method: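 Agonist-mode confirmation screen: human MDA-kb2 cells stably expressing luciferase under an MMTV promoter bearing AR and GR response elements, co-treated with 3.0uM nilutamide (final). Luminescence measured after 16hr compound incubation.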

[11] = qHTS assay to identify small molecule antagonists of the estrogen receptor beta (ER-beta) signaling pathway - cell viability counter screen (AID 1259382); also: nearly all actives have a fitted effect of over 55% in size; also: potency is read from the fitted curve at half-maximal effect
Summary of the method: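 Cytotoxicity counter screen multiplexed with the beta-lactamase antagonist assay: GripTite HEK293T ER-beta-bla cells were treated 16 hr with test chemicals in the presence of 1nM 17-beta-estradiol, and viability was measured by CellTiter-Glo.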

[12] = target: Estrogen receptor (Homo sapiens) (UniProt P03372); experiment: qHTS assay to identify small molecule agonists of the estrogen receptor alpha (ER-alpha) signaling pathway in the presence of an antagonist (AID 1259383; calls by dose curve; also: nearly all actives have a fitted effect of over 15% in size; also: potency is read from the fitted curve at half-maximal effect; as to activation: top concentration of the series differs between compounds)
Summary of the method: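 Agonist-mode confirmation in the presence of the ER antagonist ICI-182,780 at 10.0nM final. Breast-derived VM7Luc4E2 reporter cells were exposed to compounds for 22hr, and ERE-driven luciferase was quantified by luminescence.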

[13] = qHTS assay to identify small molecule phospholipidosis (PLD) inducers (AID 1259344; active = well fitted curve in the direction sought with a large enough effect; an effect the other way counts as inactive or inconclusive)
Summary of the method: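 Accumulated phospholipid, stained red by LipidTOX during 24 h compound treatment of HepG2 cells at 37 C, is quantified from images as pit number and intensity, normalised per cell using Hoechst-stained nuclei.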

[14] = qHTS assay to identify small molecule HDAC inhibitors - cell viability counter screen (AID 1259365); also: series mostly up to about 92 µM; nearly all actives have a fitted effect of over 50% in size
Summary of the method: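 Measured quantity is CellTiter-Glo luminescence from wild-type HCT-116 cells after compound incubation of 2hr at 37C, 5% CO2; reagent developed 30min at room temperature.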

[15] = qHTS assay to identify small molecule antagonists of the sonic hedgehog signaling (Shh) pathway - cell viability counter screen (AID 1259367); also: nearly all actives have a fitted effect of over 55% in size; also: potency is read from the fitted curve at half-maximal effect
Summary of the method: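 CellTiter-Fluor signal in conditioned medium-stimulated 3T3 Gli1-Luc cells, 23 hr compound exposure, 37C.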

[16] = qHTS assay to identify small molecule antagonists of the sonic hedgehog signaling (Shh) pathway (AID 1259369; calls by dose curve; also: nearly all actives have a fitted effect of over 45% in size; also: potency is read from the fitted curve at half-maximal effect)
Summary of the method: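 Cells are plated and held 4hr at 37 C, compounds (DMSO) are pinned in, conditioned medium is added to stimulate the pathway, and after 24hr luciferase reagent is added for 30min before luminescence is read.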

[17] = qHTS assay to identify small molecule agonists of the estrogen receptor beta (ER-beta) signaling pathway - cell viability counter screen (AID 1259380); also: nearly all actives have a fitted effect of over 30% in size; also: potency is read from the fitted curve at half-maximal effect
Summary of the method: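 Cytotoxicity is measured in parallel with the reporter screen: after 16 hr compound exposure at 37C and a 2 hr LiveBLAzer step, CellTiter-Glo is added to the same ER-beta-UAS-bla HEK293T wells and luminescence read after 30 min.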

[18] = qHTS assay to identify small molecule agonists or antagonists of the thyroid stimulating hormone receptor (TSHR) signaling pathway - wild type cell line counter screen (AID 1259384; calls by dose curve)
Summary of the method: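 Counter screen in untransfected Hek293: compounds (15-point titration, triplicate) plus phosphodiesterase inhibitor Ro20-1724 added after 18 h plating; 30 min RT. Intracellular cAMP via competitive d2/cryptate immunoassay, 1 h incubation.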

[19] = target: Thyrotropin receptor (Homo sapiens) (UniProt P16473); experiment: qHTS assay to identify small molecule antagonists of the thyroid stimulating hormone receptor (TSHR) signaling pathway (AID 1259385; calls by dose curve; also: nearly all actives have a fitted effect of over 20% in size)
Summary of the method: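 Antagonist mode: compound-treated TSHR-expressing HEK293 cells were stimulated with 1.5 ng/mL TSH (final) in presence of Ro20-1724 for 30 min at RT. HTRF cAMP detection after 1 h; each compound tested at 15 concentrations, triplicate.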

[20] = qHTS assay to identify small molecule antagonists of the androgen receptor (AR) signaling pathway using the MDA cell line in the presence of 0.5 nM R1881 - cell viability counter screen (AID 1259242); also: potency is read from the fitted curve at half-maximal effect; nearly all actives have a fitted effect of over 45% in size
Summary of the method: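 Steps: plate MDA-kb2 cells, rest 5 hr at 37C without CO2; pin in compounds in DMSO; add R1881 to 0.5 nM final; incubate 16 hr; add CellTiter-Fluor, 30 min; read fluorescence.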

Chain of Estrogen receptor beta (Homo sapiens) (Q92731 whole entry, looked up): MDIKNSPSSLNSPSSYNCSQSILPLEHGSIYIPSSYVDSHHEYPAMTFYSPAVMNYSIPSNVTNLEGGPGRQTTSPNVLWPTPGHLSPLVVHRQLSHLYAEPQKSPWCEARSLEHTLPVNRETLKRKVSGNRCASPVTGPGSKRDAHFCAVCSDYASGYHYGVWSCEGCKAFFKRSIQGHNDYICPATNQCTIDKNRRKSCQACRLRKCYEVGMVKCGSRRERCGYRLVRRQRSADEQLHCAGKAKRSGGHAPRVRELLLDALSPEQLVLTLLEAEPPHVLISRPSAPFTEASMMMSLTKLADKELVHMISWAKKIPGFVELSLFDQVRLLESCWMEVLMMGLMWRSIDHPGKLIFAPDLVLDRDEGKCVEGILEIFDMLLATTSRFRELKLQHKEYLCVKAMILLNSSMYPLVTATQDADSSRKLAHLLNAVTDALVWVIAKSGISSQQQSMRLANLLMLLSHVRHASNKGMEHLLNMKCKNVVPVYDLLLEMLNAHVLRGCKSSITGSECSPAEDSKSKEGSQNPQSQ
Chain of Thyrotropin receptor (Homo sapiens) (P16473 whole entry, looked up): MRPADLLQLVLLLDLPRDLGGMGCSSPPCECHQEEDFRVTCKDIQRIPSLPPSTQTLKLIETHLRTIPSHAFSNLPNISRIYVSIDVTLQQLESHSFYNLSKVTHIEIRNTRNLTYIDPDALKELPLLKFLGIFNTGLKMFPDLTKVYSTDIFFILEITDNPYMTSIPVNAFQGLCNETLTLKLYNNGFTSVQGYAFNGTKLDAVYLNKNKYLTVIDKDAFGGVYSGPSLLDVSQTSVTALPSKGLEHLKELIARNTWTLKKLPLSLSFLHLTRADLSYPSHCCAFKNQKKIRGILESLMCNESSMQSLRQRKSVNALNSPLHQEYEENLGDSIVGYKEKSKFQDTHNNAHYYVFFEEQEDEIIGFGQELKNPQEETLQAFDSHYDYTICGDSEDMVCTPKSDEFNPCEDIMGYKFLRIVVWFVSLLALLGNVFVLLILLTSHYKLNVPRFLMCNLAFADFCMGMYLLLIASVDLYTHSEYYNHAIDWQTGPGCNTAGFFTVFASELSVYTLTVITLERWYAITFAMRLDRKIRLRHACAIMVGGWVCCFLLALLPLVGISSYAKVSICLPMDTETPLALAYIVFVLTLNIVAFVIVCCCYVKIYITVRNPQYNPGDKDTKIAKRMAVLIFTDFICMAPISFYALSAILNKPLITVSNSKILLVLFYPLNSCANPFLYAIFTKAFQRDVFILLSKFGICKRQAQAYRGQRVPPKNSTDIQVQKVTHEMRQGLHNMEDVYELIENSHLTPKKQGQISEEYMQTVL
Chain of Estrogen receptor (Homo sapiens) (P03372 whole entry, looked up): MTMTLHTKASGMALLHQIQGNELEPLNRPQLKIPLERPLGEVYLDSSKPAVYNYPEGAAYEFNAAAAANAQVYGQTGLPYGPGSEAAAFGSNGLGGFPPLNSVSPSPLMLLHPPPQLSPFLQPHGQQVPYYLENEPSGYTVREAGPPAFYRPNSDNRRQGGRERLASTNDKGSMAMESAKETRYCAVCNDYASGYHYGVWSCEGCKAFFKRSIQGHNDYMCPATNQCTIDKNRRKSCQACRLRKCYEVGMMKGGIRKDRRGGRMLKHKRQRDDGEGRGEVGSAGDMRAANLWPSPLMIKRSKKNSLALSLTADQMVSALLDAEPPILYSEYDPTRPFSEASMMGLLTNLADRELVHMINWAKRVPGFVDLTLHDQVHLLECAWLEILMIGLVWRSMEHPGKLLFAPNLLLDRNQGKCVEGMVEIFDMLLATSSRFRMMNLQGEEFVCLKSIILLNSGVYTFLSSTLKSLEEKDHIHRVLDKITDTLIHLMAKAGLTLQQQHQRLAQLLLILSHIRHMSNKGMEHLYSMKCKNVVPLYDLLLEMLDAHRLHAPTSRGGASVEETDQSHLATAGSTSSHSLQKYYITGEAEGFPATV
Chain of Androgen receptor (Homo sapiens) (P10275 whole entry, looked up): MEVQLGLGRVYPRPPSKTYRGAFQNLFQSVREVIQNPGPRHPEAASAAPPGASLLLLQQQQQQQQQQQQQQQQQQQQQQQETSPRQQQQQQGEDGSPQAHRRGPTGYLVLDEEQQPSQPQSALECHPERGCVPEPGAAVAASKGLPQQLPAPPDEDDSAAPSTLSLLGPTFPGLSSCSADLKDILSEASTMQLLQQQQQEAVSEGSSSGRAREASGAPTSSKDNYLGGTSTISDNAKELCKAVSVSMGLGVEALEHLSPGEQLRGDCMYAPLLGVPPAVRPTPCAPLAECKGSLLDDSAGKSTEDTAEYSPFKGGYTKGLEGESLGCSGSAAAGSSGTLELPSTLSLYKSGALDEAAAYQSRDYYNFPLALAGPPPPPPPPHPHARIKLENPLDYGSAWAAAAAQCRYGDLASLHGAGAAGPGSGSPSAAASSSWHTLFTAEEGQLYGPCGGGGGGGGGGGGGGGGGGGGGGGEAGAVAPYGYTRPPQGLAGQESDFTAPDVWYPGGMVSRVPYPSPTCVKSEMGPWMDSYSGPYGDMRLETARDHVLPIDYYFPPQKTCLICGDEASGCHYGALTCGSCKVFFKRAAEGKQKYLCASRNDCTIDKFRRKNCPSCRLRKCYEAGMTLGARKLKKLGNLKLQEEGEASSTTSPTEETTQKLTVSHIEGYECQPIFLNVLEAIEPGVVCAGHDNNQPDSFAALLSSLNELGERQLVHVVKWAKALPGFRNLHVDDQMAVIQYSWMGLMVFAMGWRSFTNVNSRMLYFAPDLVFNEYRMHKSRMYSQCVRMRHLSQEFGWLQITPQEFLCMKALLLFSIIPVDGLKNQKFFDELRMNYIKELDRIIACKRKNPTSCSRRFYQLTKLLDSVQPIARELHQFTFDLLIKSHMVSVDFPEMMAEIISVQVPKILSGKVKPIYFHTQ

SMILES	Potency [1]	Potency [2]	Potency [3]	Potency [4]	Potency [5]	Potency [6]	Potency [7]	Potency [8]	Potency [9]	Potency [10]	Potency [11]	Potency [12]	Potency [13]	Potency [14]	Potency [15]	Potency [16]	Potency [17]	outcome [18]	Potency [19]	Potency [20]
NNc1nc(-c2ccc([N+](=O)[O-])cc2)cs1	27.3 µM (active)	17.2 µM (active)	48.6 µM (active)	17.2 µM (active)	inactive	inactive	inactive	inactive	48.6 µM (active)	inactive	inactive	inactive	–	–	–	–	–	–	–	–
CCCCN1CCCC[C@H]1C(=O)Nc1c(C)cccc1C	inactive	inactive	inactive	inactive	inactive	inactive	inactive	–	inactive	inactive	inactive	inactive	inactive	inactive	inactive	inactive	inactive	inactive	inactive	–
O=C(N/N=C/c1ccccc1O)c1ccncc1	inactive	–	9.44 µM (active)	23.7 µM (active)	inactive	inactive	inactive	2.11 µM (active)	inactive	–	inactive	–	inactive	inactive	inactive	0.473 µM (active)	–	inactive	inactive	–
CCCCCCCCCCCCCCCCCC[N+](C)(C)C	inactive	27.4 µM (active)	54.6 µM (active)	inactive	68.8 µM (active)	inactive	–	–	61.3 µM (active)	inactive	30.7 µM (active)	inactive	–	–	–	0.274 µM (active)	27.4 µM (active)	inactive	inactive	–
Oc1ccc(N=Nc2ccccc2)cc1	inactive	31 µM (active)	inactive	2.77 µM (active)	27.7 µM (active)	inactive	–	–	24.7 µM (active)	inactive	–	24.7 µM (active)	–	inactive	–	43.8 µM (active)	–	inactive	inactive	–
Cc1[nH]nc2c1N=C(c1ccccc1Cl)c1cc([N+](=O)[O-])ccc1N2	27.3 µM (active)	–	–	inactive	13.7 µM (active)	inactive	–	–	30.6 µM (active)	–	48.6 µM (active)	–	–	–	–	1.72 µM (active)	27.3 µM (active)	inactive	–	27.3 µM (active)
COc1cccc2c1C(=O)c1c(O)c3c(c(O)c1C2=O)C[C@@](O)(C(=O)CO)C[C@@H]3O[C@H]1C[C@H](N)[C@H](O[C@@H]2CCCCO2)[C@H](C)O1	13.3 µM (active)	2.11 µM (active)	inactive	11.9 µM (active)	11.9 µM (active)	inactive	–	–	–	inactive	–	inactive	inactive	inactive	11.9 µM (active)	–	–	inactive	inactive	–
COC(=O)C1=C(C)NC(C)=C(C(=O)OCCc2ccc(N3CCN(C(c4ccccc4)c4ccccc4)CC3)cc2)C1c1cccc([N+](=O)[O-])c1 (stereo unspecified)	inactive	inactive	inactive	inactive	inactive	inactive	–	–	inactive	inactive	inactive	inactive	–	inactive	inactive	inactive	inactive	–	–	–
Cc1c(C)c2c(c(C)c1O)CCC(C)(COc1ccc(CC3SC(=O)NC3=O)cc1)O2 (stereo unspecified)	inactive	54.5 µM (active) and inactive	–	inactive	inactive	inactive	–	–	inactive	inactive	inactive	–	–	inactive	inactive	54.5 µM (active)	11.9 µM (active)	inactive	inactive	–
Cc1cc(O)c(C(C)(C)C)cc1C(C)(C)C	inactive	61.1 µM (active)	54.5 µM (active)	inactive	61.1 µM (active)	inactive	–	–	–	inactive	61.1 µM (active)	inactive	–	–	61.1 µM (active)	48.6 µM (active)	54.5 µM (active)	inactive	inactive	–
Oc1ccc(Cl)cc1Sc1cc(Cl)ccc1O	inactive	–	30.6 µM (active) and 29.8 µM (active)	inactive	30.6 µM (active) and inactive	inactive	–	18.8 µM (active)	21.6 µM (active) and 26.6 µM (active)	–	48.5 µM (active)	inactive	inactive	inactive	30.6 µM (active) and inactive	26.6 µM (active)	48.5 µM (active) and 29.8 µM (active)	–	–	–
CCN(Cc1cccnc1)C(=O)c1cccc(Cl)c1[C@]1(C)C(=O)N(Cc2ccc(OC)cc2OC)c2ccc(Cl)cc21	inactive	57.1 µM (active)	64.1 µM (active)	inactive	–	inactive	inactive	8.07 µM (active)	–	inactive	inactive	–	–	inactive	–	28.6 µM (active)	–	inactive	inactive	–
CSc1cnc(C)cn1	inactive	–	inactive	inactive	inactive	inactive	inactive	inactive	inactive	–	inactive	inactive	–	inactive	inactive	inactive	inactive	–	inactive	–
O=C1Cc2cc(CCN3CCN(c4nsc5ccccc45)CC3)c(Cl)cc2N1	inactive	–	inactive	inactive	23.7 µM (active)	inactive	inactive	–	–	–	–	inactive	inactive	inactive	–	29.8 µM (active)	23.7 µM (active)	inactive	inactive	–
O=C(Nc1cccc(C(F)(F)F)c1)c1cc(Br)cc(Br)c1O	inactive	–	4.86 µM (active)	3.86 µM (active)	inactive	inactive	–	–	4.33 µM (active)	–	27.3 µM (active)	inactive	inactive	inactive	–	1.72 µM (active)	24.3 µM (active)	inactive	inactive	–
